For 14 compounds, Potency results are on record in PubChem BioAssay (NCATS).

The structures appear in SMILES notation. Inconclusive results are not listed. Activity calls are given as the source filed them. Calls come from the whole dose curve; as a rule, active = well fitted curve in the direction sought with a large enough effect; inconclusive = small, poorly fitted or top-dose-only effect, or another doubt; inactive = no such curve, though single readings can be large; an effect the other way counts as inactive or inconclusive.

The subject of assay [1] is Hek293T. In words: Primary qHTS to identify gynecologic anti-cancer compounds using libraries of approved drugs and bioactive compounds (AID 1345084). Note: nearly all actives have a fitted effect of over 55% in size. Note: potency is the fitted concentration of half-maximal effect. The conditions noted are these: Gynecologic cancer cell panel viability, ATPlite luminescence, 48 h, control line for the selectivity index; series mostly up to 57.5 µM. Put shortly:
(§1)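 Cell viability after 48 h drug treatment, ATPlite luminescence readout; five doses.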
A general note: Quantitative high-throughput screening tests each substance at several concentrations.

For assay [2], the system named is JEG-3. The description is as above. The conditions noted are these: Gynecologic cancer cell panel viability, ATPlite luminescence, 48 h; series mostly up to 57.5 µM. Put shortly:
as §1
(In general: In ATP-based viability assays light output follows the ATP content of the culture.)

For assay [3], the system named is OV90. Described as above. The conditions noted are these: Gynecologic cancer cell panel viability, ATPlite luminescence, 48 h; series mostly up to 57.5 µM. The method in brief:
as §1

The test system of assay [4] is PA-1. The description is as above. The conditions noted are these: Gynecologic cancer cell panel viability, ATPlite luminescence, 48 h; series mostly up to 57.5 µM. The method in brief: as §1
The test system of assay [5] is SKOV3. Described as above. The conditions noted are these: Gynecologic cancer cell panel viability, ATPlite luminescence, 48 h; series mostly up to 57.5 µM. The method in brief: as §1
Assay [6] relates to Tov-21-G. The description is as above. The conditions noted are these: Gynecologic cancer cell panel viability, ATPlite luminescence, 48 h; series mostly up to 57.5 µM. Put shortly:
as §1

The test system of assay [7] is Tov112D. Described as above. The conditions noted are these: Gynecologic cancer cell panel viability, ATPlite luminescence, 48 h; series mostly up to 57.5 µM. The method in brief:
as §1

Assay [8] in a line: qHTS assay to identify inhibitors of the type 1 interferon - major histocompatibility complex class I in skeletal muscle: Counter screen cell viability and HiBit confirmation (AID 1347412). Note: nearly all actives have a fitted effect of over 60% in size. The conditions noted are these: iHSKM muscle cells + IFN-b, HiBiT or CellTiter-Glo, 24 h; Potency: HiBiT; Viability, at 45.9 µM (top of the series). The method in brief: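 Human myoblast knock-in line, 4.0 ng/ml IFN-beta stimulation, 24 h compound treatment. Endpoints: HiBiT lytic luminescence (HLA-B level) and CellTiter Glo (ATP). Dosing 12 concentrations, 3-fold steps, 46 uM highest final.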

For the compound `c1ccc2c(Oc3nc(Nc4ccc(N5CCOCC5)cc4)c4ncn(C5CCCCC5)c4n3)cccc2c1`, the Potency result in assay [1], in assay [2], in assay [3], in assay [4], in assay [5] and in assay [6] was “inactive” throughout. The Potency entry in assay [7] was “inactive”.

In the case of `CC(O)(C#Cc1ccc2c(c1)N(c1nc(N)ncc1Cl)CC2)c1nccs1` (centres undefined), the Potency entry in assay [1], in assay [2], in assay [3], in assay [4], in assay [5] and in assay [6] was “inactive” each time. In addition, the Potency entry in assay [7] was “inactive”.

For `CCCCC(=O)O[C@]1(C(=O)CO)[C@@H](C)C[C@H]2[C@@H]3CCC4=CC(=O)C=C[C@]4(C)[C@@]3(F)[C@@H](O)C[C@@]21C`, the Potency entry in assay [1], in assay [2], in assay [3], in assay [4], in assay [6] and in assay [7] was “inactive” in each case. The Potency result in assay [8] is “inactive”.

Consider `Cc1ncc(-c2ccnc(Nc3ccc(S(C)(=O)=O)cc3)n2)n1C(C)C`, for which the Potency in assay [1] was 5.01 µM (active); in assay [4] it was 5.01 µM (active); in assay [6] it was 10 µM (active); in assay [7], 10 µM (active). Further, in assay [2], the Potency entry was “inactive”.

As for `Cn1cc(-c2ccc3ncc(Cc4ccc5ncccc5c4)n3n2)cn1`, the Potency result in assay [1] and in assay [3] was “inactive” in each case.

Take `Cn1cnc2c(F)c(Nc3ccc(Br)cc3F)c(C(=O)NOCCO)cc21`: the Potency entry in assay [1], in assay [2], in assay [5] and in assay [7] was “inactive” each time. Moreover, in assay [3], the Potency was 0.224 µM (active).

As for `CN1CCc2c(c3ccccc3n2Cc2ccc(C(=O)NO)cc2)C1`, the Potency result in assay [1], in assay [2], in assay [3], in assay [5] and in assay [7] was “inactive” throughout.

Turning to `C[C@H](O)[C@@H]1C(=O)N2C(C(=O)O)=C(S[C@@H]3CN[C@H](CNS(N)(=O)=O)C3)[C@@H](C)[C@@H]12`, the Potency result in assay [1], in assay [2], in assay [3], in assay [4], in assay [6] and in assay [7] was “inactive” each time.

Turning to `CC1=C(C(=O)Nc2cc3cn[nH]c3cc2F)C(c2ccc(Cl)cc2F)N=C(c2ccnc(Cl)c2)N1` (centres undefined), the Potency result in assay [1], in assay [2], in assay [3], in assay [4], in assay [5] and in assay [6] was “inactive” throughout. In assay [7], the Potency result is “inactive”.

`CS(=O)(=O)N1CCc2c(-c3cnc(N)nc3)nc(N3CCOCC3)nc21`: the Potency is 3.55 µM (active) in assay [1], 4.47 µM (active) in assay [3], 1.78 µM (active) in assay [4] and 1.26 µM (active) in assay [5].

Regarding `CCOc1cc2c(c(F)c1OCC)C(=N)N(CC(=O)c1cc(N3CCOCC3)c(OC)c(C(C)(C)C)c1)C2`, the Potency entry in assay [1], in assay [2], in assay [6] and in assay [7] was “inactive” each time.

In the case of `CCn1c(=O)c2c(nc(C=Cc3ccc(OC)c(OC)c3)n2C)n(CC)c1=O`, the Potency result in assay [1], in assay [2], in assay [3], in assay [4], in assay [5] and in assay [6] was “inactive” each time. The Potency entry in assay [7] is “inactive”.

For the compound `CN(C)CC(=O)N1CCC(c2ccc(NC(=O)c3ncc(C#N)[nH]3)c(C3=CCCCC3)c2)CC1`, the Potency result in assay [1], in assay [2], in assay [3], in assay [5] and in assay [6] was “inactive” throughout.

For the compound `Cc1coc2c1C(=O)C(=O)c1c-2ccc2c(C)cccc12`, the Potency result in assay [1], in assay [3] and in assay [6] was “inactive” each time.
